Experimental data: PubChem BioAssay AID1159580 (chemical genetic matrix, 2015)
About 2,000 (36%) of roughly 5,500 compounds were called active. Another 18% or so got no clear call; they are omitted. Cut-off read from the data, not from the text of the source: active = normalized growth mostly below about 0.91 (no sharp cut-off); inconclusive = no clear call, values can overlap the other calls; inactive = mostly above about 0.92. This is one part of the list.

Assay: chemical genetic growth profiling, strain panel (AID 1159580);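 note: tested at 20 µM; growth read once vehicle control cultures reached saturation at 30 °C; 1 = growth at the plate median or of vehicle wells; lower values mean less growth of the strain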
Settings: S. cerevisiae deletion strains, growth OD

Measured: normalized growth

NC/C=C/C(=O)O
inactive: locus YAL013W, strain DEP1, stronger effect = lower value 1.02 | locus YAL021C, strain ccr4, stronger effect = lower value 0.968 | locus YAL026C, strain drs2, stronger effect = lower value 0.997 | locus YAL030W, strain snc1, stronger effect = lower value 1 | locus YAL040C, strain CLN3, stronger effect = lower value 0.998 | locus YBL061C, strain skt5, stronger effect = lower value 1.01 | locus YBR009C, strain hhf1, stronger effect = lower value 1.01 | locus YBR021W, strain FUR4, stronger effect = lower value 1.01 | locus YBR023C, strain chs3, stronger effect = lower value 1 | locus YBR171W, strain sec66, stronger effect = lower value 0.985 | locus YBR229C, strain ROT2, stronger effect = lower value 1.01 | locus YBR231C, strain swc5, stronger effect = lower value 1.02 | locus YBR279W, strain paf1, stronger effect = lower value 1.01 | locus YCL011C, strain gbp2, stronger effect = lower value 0.983 | locus YCL016C, strain dcc1, stronger effect = lower value 1.01 | locus YCL029C, strain bik1, stronger effect = lower value 1.02 | locus YCL061C, strain MRC1 (second series), stronger effect = lower value 1 | locus YCL061C, strain MRC1, stronger effect = lower value 0.987 | locus YCL069W, strain vba3, stronger effect = lower value 0.992 | locus YCR088W, strain abp1, stronger effect = lower value 0.986 | locus YDL005C, strain med2, stronger effect = lower value 1.01 | locus YDL035C, strain GPR1, stronger effect = lower value 1.04 | locus YDL040C, strain nat1, stronger effect = lower value 1 | locus YDL074C, strain BRE1, stronger effect = lower value 0.986 | locus YDL101C, strain DUN1, stronger effect = lower value 1 | locus YDL134C, strain PPH21, stronger effect = lower value 1.01 | locus YDL185W, strain tfp1, stronger effect = lower value 1.02 | locus YDL192W, strain arf1, stronger effect = lower value 1.01 | locus YDR001C, strain nth1, stronger effect = lower value 0.987 | locus YDR069C, strain doa4, stronger effect = lower value 1.03 | locus YDR101C, strain arx1, stronger effect = lower value 1.02 | locus YDR137W, strain rgp1, stronger effect = lower value 1.01 | locus YDR150W, strain NUM1, stronger effect = lower value 1.01 | locus YDR159W, strain sac3, stronger effect = lower value 1.02 | locus YDR162C, strain NBP2, stronger effect = lower value 0.986 | locus YDR195W, strain ref2 1.01 | locus YDR297W, strain sur2, stronger effect = lower value 1.01 | locus YDR318W, strain mcm21, stronger effect = lower value 1.05 | locus YDR334W, strain swr1, stronger effect = lower value 1 | locus YDR335W, strain msn5, stronger effect = lower value 1.01 | locus YDR363W, strain ESC2, stronger effect = lower value 0.999 | locus YDR388W, stronger effect = lower value 1.01 | locus YDR392W, strain spt3, stronger effect = lower value 0.965 | locus YDR502C, strain sam2, stronger effect = lower value 0.999 | locus YEL003W, strain gim4, stronger effect = lower value 0.99 | locus YEL037C, strain rad23, stronger effect = lower value 0.982 | locus YEL061C, strain CIN8 (second series), stronger effect = lower value 0.99 | locus YEL061C, strain CIN8, stronger effect = lower value 1.01 | locus YER002W, strain NOP16, stronger effect = lower value 0.975 | locus YER015W, strain faa2, stronger effect = lower value 1.01 | locus YER016W, strain bim1, stronger effect = lower value 1.02 | locus YER110C, stronger effect = lower value 1.02 | locus YER111C, strain swi4, stronger effect = lower value 0.98 | locus YER155C, strain BEM2 (second series), stronger effect = lower value 1.01 | locus YER155C, strain BEM2, stronger effect = lower value 0.999 | locus YER167W, strain BCK2, stronger effect = lower value 1.05 | locus YFR010W, strain ubp6, stronger effect = lower value 1.01 | locus YGL078C, strain dbp3, stronger effect = lower value 0.994 | locus YGL086W, strain mad1, stronger effect = lower value 1.04 | locus YGL167C, strain pmr1, stronger effect = lower value 1.01 | locus YGL173C, strain kem1, stronger effect = lower value 1.01 | locus YGL227W, strain vid30, stronger effect = lower value 0.988 | locus YGL240W, strain doc1, stronger effect = lower value 1.02 | locus YGL248W, strain PDE1, stronger effect = lower value 1.01 | locus YGL253W, strain hxk2, stronger effect = lower value 1 | locus YGR078C, strain PAC10, stronger effect = lower value 1.01 | locus YGR135W, strain pre9, stronger effect = lower value 0.996 | locus YGR229C, strain SMI1, stronger effect = lower value 1.01 | locus YGR252W, strain gcn5, stronger effect = lower value 1.03 | locus YHR013C, strain ard1, stronger effect = lower value 0.999 | locus YHR027C, strain rpn1, stronger effect = lower value 1.01 | locus YHR030C, strain SLT2, stronger effect = lower value 1.01 | locus YHR079C, strain IRE1 (second series), stronger effect = lower value 1.01 | locus YHR094C, strain hxt1, stronger effect = lower value 1.01 | locus YHR129C, strain ARP1, stronger effect = lower value 1.02 | locus YHR142W, strain chs7, stronger effect = lower value 0.975 | locus YHR200W, strain rpn10, stronger effect = lower value 1.02 | locus YIL066C, strain RNR3, stronger effect = lower value 1.02 | locus YIL073C, strain SPO22, stronger effect = lower value 1.13 | locus YIL125W, strain kgd1, stronger effect = lower value 1.01 | locus YIR030C, strain dcg1, stronger effect = lower value 1.02 | locus YJL092W, strain hpr5, stronger effect = lower value 0.984 | locus YJL095W, strain BCK1 (second series), stronger effect = lower value 1.01 | locus YJL095W, strain BCK1, stronger effect = lower value 1.03 | locus YJL115W, strain asf1, stronger effect = lower value 0.994 | locus YJL129C, strain trk1, stronger effect = lower value 0.994 | locus YJL134W, strain LCB3, stronger effect = lower value 1.01 | locus YJL154C, strain vps35, stronger effect = lower value 0.987 | locus YJL164C, strain tpk1, stronger effect = lower value 0.989 | locus YJL166W, strain qcr8, stronger effect = lower value 1.02 | locus YJL168C, strain set2, stronger effect = lower value 1 | locus YJL187C, strain SWE1 (second series), stronger effect = lower value 1.01 | locus YJL187C, strain SWE1, stronger effect = lower value 1.02
